Experimental data as given in PubChem BioAssay AID2685 (National Center for Advancing Translational Sciences (NCATS), 2010).
Screen size: about 320,000 compounds; about 2,100 (0.66%) were called active. Roughly 53% stayed inconclusive and do not appear here. Calls follow the shape of the dose curve; as a rule, active = well fitted inhibition curve with a large enough effect in the signal ratio, with a control signal flat (not every such curve was filed as active); inconclusive = small, poorly fitted or top-dose-only effect, or effect the other way, or a change in a side signal; inactive = flat fitted curve, though single readings scatter; the % refers to the signal ratio. Many of the other results were omitted from the sample, so actives are more common in it than they were.

Experiment: qHTS Assay for Lipid Storage Modulators in Drosophila S3 Cells;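 as to cell number change: cells counted by Cell Tracker Red CMTPX staining in the red channel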; as to lipid storage change, negative = inhibition: % is scaled to controls: 0 for no effect and ±100 for the full control effect
Conditions: BODIPY lipid droplet fluorescence, 18-24 h, cells fed with added oleic acid; cell number change: measured here: cell count max response; series mostly up to 46.1 µM
Procedure, shortened: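 Drosophila S3 cells got compounds at several concentrations plus oleic acid (400 uM solution). Laser-scanning cytometry with 488 nm excitation read lipid droplets at 500-530 nm and cells at 575-640 nm. Percent activity was relative to 20 uM Triacsin C.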
Potency is read from the fitted curve at half-maximal effect.

| SMILES | Potency | cell number change [%] | lipid storage change, negative = inhibition |
| --- | --- | --- | --- |
| CS(=O)(=O)N1CCN(c2ccc(C(=O)N3CCOCC3)cc2[N+](=O)[O-])CC1 | inactive | 10.2 | – |
| CN(CCc1ccccn1)Cc1ccc(Cl)cc1 | inactive | 7.49 | – |
| CCN(CC)S(=O)(=O)c1ccc(S(=O)(=O)N(CC(=O)Nc2ccccc2)Cc2ccco2)cc1 | inactive | -12.6 | – |
| O=C(Nc1ccccc1Cl)/C(Cl)=C(\Cl)S(=O)c1ccccc1 (centres undefined) | 4.61 µM (active) | – | – |
| COC(=O)Cn1c(=O)cnc2ccccc21 | 16.4 µM (active) | 11.6 | – |
| O=[N+]([O-])c1ccc(-c2nc(-c3cccs3)c(-c3cccs3)[nH]2)cc1 | 23.1 µM (active) | 7.44 | – |
| CC(=O)c1ccc(S(=O)(=O)N2CCCc3ccccc32)cc1 | inactive | 13.2 | – |
| Cc1ccnc(NC(=O)c2ccc([N+](=O)[O-])s2)c1 | 11.2 µM (active) | -22 | – |
| Cc1c(CNC(=O)C2CC2)c(-n2cccc2)n(Cc2ccccc2)c1C | inactive | 18.9 | – |
| CC(=O)Nc1ccc(NC(=O)C(C)OC(=O)CCc2nc3ccccc3s2)cc1 (centres undefined) | inactive | 4.88 | – |
| Cc1c(C(=O)N2CCN(C(=O)c3ccccc3)CC2)oc2ccc(F)cc12 | 1.84 µM (active) | -15.5 | – |
| COc1ccc(C(=O)NCCNc2nc3ccc(C)cc3cc2C#N)cc1OC | inactive | – | – |
| COc1ccc(C2CC2/C(C)=N/OC(=O)c2cccs2)cc1 (centres undefined) | inactive | – | – |
| COc1ccc(OC)c(NC(=O)CCN2C(=O)c3cccc([N+](=O)[O-])c3C2=O)c1 | inactive | 12.8 | – |
| CCOC(=O)c1c(C)nc(-c2ccccc2)nc1N | inactive | 1.72 | – |
| Cc1ccc2[nH]c(=O)c(CN(CC3CCCO3)C(=O)c3cccs3)cc2c1 (centres undefined) | inactive | 31.3 | – |
| COC(=O)CNC(=O)c1cc(OC)cc(OC)c1 | inactive | 7 | – |
| CSc1nnc(N2C(=O)C(O)=C(C(=O)c3ccco3)C2c2cccc(Cl)c2)s1 (centres undefined) | inactive | – | – |
| CCOc1ccc(N(CC(=O)NC2CCCC2)S(=O)(=O)c2ccccc2)cc1 | 2.59 µM (active) | -7.14 | – |
| O=C(c1ccc(CS(=O)Cc2ccccc2Cl)o1)N1CCN(c2ccccn2)CC1 (centres undefined) | inactive | – | – |
| COc1cc(NC(=S)NCc2cccnc2)cc(OC)c1 | 5.8 µM (active) | -12.6 | – |
| CC(=O)Nc1ccccc1NC(=O)C/C(C)=N/NC(=O)C1CCCCC1 | inactive | -3.17 | – |
| CCCCn1c(SCC(=O)NCc2ccco2)nnc1-c1ccco1 | inactive | -17 | – |

| SMILES | Potency | cell number change [%] | lipid storage change, negative = inhibition |
| --- | --- | --- | --- |
| O=C1NC(=S)S/C1=C\C=C\c1ccc([N+](=O)[O-])o1 | 6.51 µM (active) | -18.3 | – |
| COc1ccc(CC(=O)Nc2nc(-c3ccc(F)c(F)c3)cs2)cc1 | inactive | 17.2 | – |
| COc1ccc(-c2nc(CSCC(=O)N3CCC(C(N)=O)CC3)c(C)o2)cc1OC | inactive | -1.8 | – |
| CCC(=O)Nc1ccccc1C(=O)N1CCCC1 | inactive | 13.5 | – |
| CC(C)(C)c1cc(C(=S)N2CCN(CCO)CC2)cc(C(C)(C)C)c1O | inactive | – | – |
| NC(=O)CS(=O)(=O)c1ccc(Cl)cc1 | inactive | 0.328 | – |
| CCCCC[C@H]1CN(C2CCCCC2)C(=O)[C@@H]1CC(=O)NCc1ccccc1 | 16.4 µM (active) | -8.08 | – |
| Cc1nnc(SCC(=O)Nc2ccc(N3CCOCC3)cc2)n1-c1ccccc1 | inactive | -17.5 | – |
| O=C(c1ccccc1)N1CN2CN(C(=O)c3ccccc3)CC([N+](=O)[O-])(C2)C1 | inactive | 6.5 | – |
| CCOCCCNC(=O)C1CCCN1C(=O)Nc1ccccc1[N+](=O)[O-] (centres undefined) | inactive | 3.63 | – |
| Oc1ccc(CNC2CCCCC2)cc1 | inactive | 0.0125 | – |
| Cc1ccc(CNC(=O)[C@H](Cc2ccccc2)NC(=O)c2ccco2)cc1 | inactive | 9.45 | – |
| O=C(NCC1CC1)c1ccc2c(c1)S(=O)(=O)c1cc(Cl)ccc1C2=O | inactive | 7 | – |
| O=C(Nc1nnc(C2CC2)s1)c1cccc(S(=O)(=O)N2CC(c3ccccc3)CC2=O)c1 (centres undefined) | – | – | 14.3% [at 9.22 µM] (inactive) |
| COc1ccc(NC(=O)c2cccc([N+](=O)[O-])c2)cc1 | inactive | 0.213 | – |
| O=C(COC(=O)CNC(=O)c1ccco1)Nc1ccc(Cl)cn1 | inactive | – | – |
| Cc1noc(C)c1S(=O)(=O)N1CCCC(C(=O)NCCc2ccc(Cl)cc2)C1 (centres undefined) | inactive | – | – |
| Cc1ccc(C(=O)Nc2cccc(C(=O)O)c2)cc1 | inactive | -13.9 | – |
| COc1ccc(OC)c(N(CC(=O)NCCSC2CCCCC2)S(=O)(=O)c2ccccc2)c1 | 14.6 µM (active) | -18.5 | – |
| COc1ccc(Cl)cc1C(=O)NNC(=O)c1cccnc1 | inactive | – | – |
| Cc1cc([N+](=O)[O-])nn1CC(=O)NC(C)c1ccccc1 (centres undefined) | inactive | -17.7 | – |
| COC(=O)c1ccc(C(=O)OCCCc2nc3ccc(N)cc3[nH]2)cc1 | inactive | 2.42 | – |
| O=C(c1ccc(C(F)(F)F)cc1)N1CCN(S(=O)(=O)c2ccc3c(c2)OCCCO3)CC1 | inactive | 3.78 | – |

| SMILES | Potency | cell number change [%] | lipid storage change, negative = inhibition |
| --- | --- | --- | --- |
| Cc1cc(C)nc(SCC(=O)c2ccc([N+](=O)[O-])cc2)n1 | inactive | – | – |
| COc1ccc2[nH]cc(CCNC(=O)CCC3CCCCC3)c2c1 | 16.4 µM (active) | -11.7 | – |
| Cc1ccc(C(=O)Nc2ncc([N+](=O)[O-])s2)cc1 | 23.1 µM (active) | -15.4 | – |
| CCn1c(CSc2nc3ccccc3s2)nnc1SCC(=O)c1ccc(O)c(O)c1 | inactive | 8.44 | – |
| COc1ccc(-n2ncc3c2CC(C)(C)CC3NC(=O)c2ccnn2C)cc1 (centres undefined) | 14.6 µM (active) | -19.1 | – |
| CCCN1C2CCCC1CC(NC(=S)NCCCOCC)C2 (centres undefined) | inactive | -29.4 | – |
| COc1ccc2nc(N3C(=O)/C(=C/c4ccc(Cl)cc4)NC3=S)sc2c1 | inactive | 28.8 | – |
| FC(F)(F)c1cccc(NC(=S)NCC(c2cccnc2)N2CCOCC2)c1 (centres undefined) | inactive | -6.8 | – |
| O=S(=O)(Nc1cccnc1)c1ccc(Br)c2ccccc12 | 7.31 µM (active) | -5.22 | – |
| O=C(Nc1cc(Cl)ccc1Oc1ccccc1)C1=COCCO1 | inactive | -27.8 | – |
| COc1nn(-c2ccccc2)c(=O)c(Cl)c1Cl | 11.6 µM (active) | -20 | – |
| O=C(Cc1cccs1)Nc1ccccc1F | inactive | 10.1 | – |
| COCCSc1nc(N)c(NC(=O)c2ccco2)c(=O)[nH]1 | inactive | -16.8 | – |
| Cc1ccc(NC(=O)c2ccc(CN3CCc4ccccc4C3)cc2)cc1 | inactive | 6 | – |
| CCOC(=O)c1cc(C)nc(Sc2ccc(C)cc2)c1C#N | inactive | 3.68 | – |
| N/C(=N\S(=O)(=O)c1cccs1)c1ccccc1 | inactive | 3.91 | – |
| CCCN(CCC)CCCNC(=O)c1cn(CC)c2ccc(S(=O)(=O)N3CCOCC3)cc2c1=O | inactive | 5.34 | – |
| O=C1/C(=C/c2ccccc2F)SC(=S)N1CC(=O)N1CCCCC1c1cccnc1 (centres undefined) | 7.31 µM (active) | -0.951 | – |
| COc1ccccc1NC(=O)CCNC(=O)c1ccc(C)cc1 | inactive | – | – |
| COC(=O)[C@@H](Cc1ccccc1)NC(=O)[C@H]1CCC(=O)N1C(=O)OCc1ccccc1 | 7.31 µM (active) | -26.7 | – |
| CC(=O)Nc1ccc(NC(=S)NC(=O)C2CCCC2)cc1 | inactive | 16.2 | – |
| CC1(C)CC(=O)C2=C(C1)OC(N)=C(C#N)C2c1ccsc1 (centres undefined) | inactive | – | – |
| N/C(=N\OC(=O)C1CCCCC1)c1cccnc1 | inactive | -2.17 | – |

| SMILES | Potency | cell number change [%] | lipid storage change, negative = inhibition |
| --- | --- | --- | --- |
| Cc1ccc(-c2csc3nc[nH]c(=O)c23)cc1C | inactive | -18.4 | – |
| O=C(C1=C(O)C(=O)N(c2ncccn2)C1c1ccc(Cl)cc1)c1ccco1 (centres undefined) | inactive | 8.73 | – |
| O=C(c1ccccc1Br)N1CCCC(c2nc(-c3cccs3)no2)C1 (centres undefined) | inactive | – | – |
| Cc1ccc(C2=NNC(=O)C(P(=O)(c3ccccc3)c3ccccc3)C2)cc1 (centres undefined) | inactive | 21.3 | – |
| CCCN(CC(=O)Nc1ccccc1OC)C(=O)Cc1ccccc1F | inactive | 20.6 | – |
| Cc1ccc(S(=O)(=O)c2nc(-c3ccccc3Cl)oc2NCCCN2CCOCC2)cc1 | inactive | – | – |
| CC1CCN(C(=O)c2[nH]cnc2C(=O)NCC(=O)OCc2ccccc2)CC1 | inactive | 12.3 | – |
| CCOc1ncccc1-c1nc(-c2cccs2)no1 | inactive | -0.414 | – |
| CC(=O)c1ccccn1 | inactive | 12.7 | – |
| Cc1nnc2c(NCCc3ccccc3)nc3ccccc3n12 | inactive | 6.11 | – |
| CC(=O)c1ccc(NC(=O)CSc2ccc3nnc(-c4cccnc4)n3n2)cc1 | inactive | 1.01 | – |
| O=C(Nc1ccncc1)OCc1ccccc1 | inactive | -15 | – |
| Cc1cc(C)cc(-n2ccn(CC(=O)NCCc3ccccc3)c(=O)c2=O)c1 | inactive | -3.95 | – |
| O=S(=O)(Nc1ccc(N2CCCCC2)cc1)c1ccccc1F | inactive | -15.7 | – |
| Brc1ccc(-n2cccc2/C=N/n2cnnc2)cc1 | inactive | – | – |
| CC1=C(C)CC(C(=O)NNC(=O)c2csc(C)c2C)C(C(=O)O)C1 (centres undefined) | inactive | -1.11 | – |
| O=C(NCCCn1ccnc1)c1cc2cc([N+](=O)[O-])ccc2oc1=O | inactive | 15.7 | – |
| CCN(CC)c1ccc(C(=O)OCC(=O)Nc2cc3oc4ccccc4c3cc2OC)cc1 | inactive | -0.812 | – |
| COc1ccc(NC(=O)C2CCCCN2N)cc1OC (centres undefined) | inactive | -2.19 | – |
| COc1ccc(OC)c(CCNC(=O)CCCc2nnc3n(C)c(=O)c4sccc4n23)c1 | 7.31 µM (active) | -24.6 | – |
| COc1ccc(S(=O)(=O)Oc2cccc(C(=S)N3CCOCC3)c2)cc1 | inactive | -15.5 | – |
